Experimental data published in PubChem BioAssay AID1159580 (chemical genetic matrix, 2015).
Values joined by “and” are separate entries in the source; they are usually repeats but may differ in a detail not shown here. Equal values may be shown once. Hit rate of the full screen: of about 5,500 compounds, about 2,000 (36%) were called active. About 18% were inconclusive and are not listed. Rule as the data show it: active = normalized growth mostly below about 0.91 (no sharp cut-off); inconclusive = no clear call, values can overlap the other calls; inactive = mostly above about 0.92. The list shows a part of the results.

Assay: chemical genetic growth profiling, strain panel (AID 1159580);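 also: tested at 20 µM; growth read once vehicle control cultures reached saturation at 30 °C; 1 = growth at the plate median or of vehicle wells; lower values mean less growth of the strain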
Details: S. cerevisiae deletion strains, growth OD

Measured: normalized growth

COc1cc(Cc2cnc(N)nc2N)cc(OC)c1OC
inactive: locus YAL013W, strain DEP1, active compounds read low 1 and 1.03 | locus YAL021C, strain ccr4, active compounds read low 1.02 | locus YAL026C, strain drs2, active compounds read low 1.01 | locus YAL030W, strain snc1, active compounds read low 1.01 | locus YAL040C, strain CLN3, active compounds read low 0.987 | locus YBL061C, strain skt5, active compounds read low 1.01 | locus YBR009C, strain hhf1, active compounds read low 1.01 | locus YBR021W, strain FUR4, active compounds read low 0.977 | locus YBR023C, strain chs3, active compounds read low 1.01 | locus YBR171W, strain sec66, active compounds read low 1.02 | locus YBR229C, strain ROT2, active compounds read low 0.998 | locus YBR231C, strain swc5, active compounds read low 1.01 | locus YBR279W, strain paf1, active compounds read low 1.02 | locus YCL011C, strain gbp2, active compounds read low 1.02 | locus YCL016C, strain dcc1, active compounds read low 1.02 | locus YCL029C, strain bik1, active compounds read low 0.982 | locus YCL061C, strain MRC1 (second series), active compounds read low 0.992 | locus YCL069W, strain vba3, active compounds read low 1.02 | locus YCR088W, strain abp1, active compounds read low 1.02 | locus YDL005C, strain med2, active compounds read low 1.02 | locus YDL035C, strain GPR1, active compounds read low 1.03 | locus YDL040C, strain nat1, active compounds read low 1.01 | locus YDL074C, strain BRE1, active compounds read low 0.993 | locus YDL101C, strain DUN1, active compounds read low 0.99 | locus YDL134C, strain PPH21, active compounds read low 0.986 | locus YDL185W, strain tfp1, active compounds read low 0.987 | locus YDL192W, strain arf1, active compounds read low 0.99 | locus YDR001C, strain nth1, active compounds read low 1.01 | locus YDR069C, strain doa4, active compounds read low 1.03 | locus YDR101C, strain arx1, active compounds read low 0.986 | locus YDR137W, strain rgp1, active compounds read low 1.02 | locus YDR150W, strain NUM1, active compounds read low 1 | locus YDR159W, strain sac3, active compounds read low 0.977 | locus YDR162C, strain NBP2, active compounds read low 1 | locus YDR195W, strain ref2 1 | locus YDR297W, strain sur2, active compounds read low 1.01 | locus YDR318W, strain mcm21, active compounds read low 0.99 | locus YDR334W, strain swr1, active compounds read low 1.02 | locus YDR335W, strain msn5, active compounds read low 1.02 | locus YDR363W, strain ESC2, active compounds read low 0.991 | locus YDR388W, active compounds read low 0.987 | locus YDR392W, strain spt3, active compounds read low 0.984 | locus YDR502C, strain sam2, active compounds read low 0.998 | locus YEL003W, strain gim4, active compounds read low 1.02 | locus YEL037C, strain rad23, active compounds read low 1.01 | locus YEL061C, strain CIN8 (second series), active compounds read low 1.01 | locus YEL061C, strain CIN8, active compounds read low 0.997 | locus YER002W, strain NOP16, active compounds read low 0.968 | locus YER015W, strain faa2, active compounds read low 1.02 | locus YER016W, strain bim1, active compounds read low 1.01 | locus YER110C, active compounds read low 0.988 | locus YER111C, strain swi4, active compounds read low 1.03 | locus YER155C, strain BEM2 (second series), active compounds read low 0.991 | locus YER155C, strain BEM2, active compounds read low 0.989 | locus YER167W, strain BCK2, active compounds read low 1.01 | locus YFR010W, strain ubp6, active compounds read low 1.01 | locus YGL078C, strain dbp3, active compounds read low 0.992 | locus YGL086W, strain mad1, active compounds read low 1.01 | locus YGL167C, strain pmr1, active compounds read low 1.02 | locus YGL173C, strain kem1, active compounds read low 1.02 | locus YGL227W, strain vid30, active compounds read low 1.01 | locus YGL240W, strain doc1, active compounds read low 1.01 | locus YGL248W, strain PDE1, active compounds read low 1 | locus YGL253W, strain hxk2, active compounds read low 1.01 | locus YGR078C, strain PAC10, active compounds read low 1.01 | locus YGR135W, strain pre9, active compounds read low 0.985 | locus YGR229C, strain SMI1, active compounds read low 1.04 | locus YGR252W, strain gcn5, active compounds read low 1.07 | locus YHR013C, strain ard1, active compounds read low 1.01 | locus YHR027C, strain rpn1, active compounds read low 1.01 | locus YHR030C, strain SLT2, active compounds read low 0.999 and 0.966 | locus YHR079C, strain IRE1 (second series), active compounds read low 0.988 | locus YHR079C, strain IRE1, active compounds read low 0.979 | locus YHR094C, strain hxt1, active compounds read low 0.993 | locus YHR129C, strain ARP1, active compounds read low 0.991 | locus YHR142W, strain chs7, active compounds read low 1.03 | locus YHR200W, strain rpn10, active compounds read low 0.989 | locus YIL066C, strain RNR3, active compounds read low 1 | locus YIL073C, strain SPO22, active compounds read low 0.995 | locus YIL125W, strain kgd1, active compounds read low 1 | locus YIR030C, strain dcg1, active compounds read low 0.991 | locus YJL092W, strain hpr5, active compounds read low 1 | locus YJL095W, strain BCK1 (second series), active compounds read low 1.01 | locus YJL095W, strain BCK1, active compounds read low 0.988 and 0.98 | locus YJL115W, strain asf1, active compounds read low 1.02 | locus YJL129C, strain trk1, active compounds read low 1.01 | locus YJL134W, strain LCB3, active compounds read low 0.999 | locus YJL154C, strain vps35, active compounds read low 1.03 | locus YJL164C, strain tpk1, active compounds read low 1.01 | locus YJL166W, strain qcr8, active compounds read low 0.993 | locus YJL168C, strain set2, active compounds read low 0.993 | locus YJL187C, strain SWE1 (second series), active compounds read low 0.993 | locus YJL187C, strain SWE1, active compounds read low 1.02 | locus YJR043C, strain POL32, active compounds read low 1 | locus YJR066W, strain TOR1, active compounds read low 0.929
